# Source: PubChem BioAssay (National Center for Advancing Translational Sciences (NCATS))
# CHX counter = counter-screen hit for Shiga toxin inhibitors, cycloheximide | cell reporter, cycloheximide protein synthesis inhibition counterscreen | max response, % | actives 12% (n = 300,000) | AID 2314; in the data active means max response mostly above about 13%, no sharp cut-off; inactive means mostly below about 14%; further: read at 38.3 µM for the half of the compounds with a filed dose; 0% is about no effect
# Shiga toxin inh = Shiga toxin inhibition; AID 2315; actives 9.2% (n = 290,000); Vero cells, Shiga toxin protein synthesis inhibition reporter; inhibition, % at 38.7 µM; in the data active means inhibition mostly above about 28%, no sharp cut-off; inactive means mostly below about 43%; further: 0% is about no effect
# Pf growth 48h = P. falciparum growth inhibition at 48 hours (one generation); P. falciparum luciferase growth in erythrocytes, 48 h; Potency, µM (top dose mostly 28.7 µM), for the others: at the highest dose activity change, negative = inhibition, actives largely listed as inhibitors; actives 5.9% (n = 310,000); AID 504832; further: potency means the concentration at half of the fitted maximal effect; on the % scale 0 is the no-effect control and ±100 the full control effect
#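 Cell-based growth assay: transgenic P. falciparum expressing firefly luciferase, cultured in red cells within RPMI 1640 containing 0.5% w/v Albumax, 24 mM bicarbonate and gentamycin. A drop in luciferase activity indicates inhibition.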
# AMA1 RON2 block = inhibitors of Plasmodium falciparum AMA1-RON2 interaction; AlphaScreen AMA1-biotinylated RON2 peptide binding; Potency, µM (doses to about 58.2 µM), for inactives: at the highest dose activity change, negative = inhibition, most hits filed as inhibitors; actives 0.2% (n = 360,000); AID 720542;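 further: potency means the concentration at half of the fitted maximal effect; 0% = vehicle wells and -100% = peptide control; nearly all actives have a fitted effect of over 45% in size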
#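 AMA1 (3D7) with his tag at 25 nM final met compounds first, then biotinylated RON2 peptide at 25 nM; detection used donor plus acceptor beads, 10 µg/mL apiece, read by AlphaScreen after 30 min at room temperature.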
# Pf growth 96h = inhibits malaria parasite growth, 96 h | AID 504834 | Potency, µM (highest dose often 28.7 µM), inactives show at the highest dose activity change, negative = inhibition, hits mostly inhibitors | P. falciparum luciferase reporter growth, 96 h | actives 6.9% (n = 320,000); further: potency means the concentration at half of the fitted maximal effect; on the % scale 0 is the no-effect control and ±100 the full control effect
#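 Delayed-death screen, second-generation endpoint: infected erythrocytes, 2% hematocrit, 0.05% parasitemia final; 96 hours at 37 C, 5% CO2; luciferase detection reagent; luminescence decrease equals reduced growth.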
# SARS PLP yeast = inhibitors of SARS-CoV papain-like protease in yeast; S. cerevisiae expressing SARS-CoV PLpro, growth rescue; Potency, µM (series often up to 32.9 µM), for inactives: at the top dose activity, positive = growth rescue, usual class: activators; actives 0.19% (n = 330,000); calls by dose curve; further: potency means the concentration at half of the fitted maximal effect; 0% is about no effect; nearly all actives have a fitted effect of over 55% in size
# Starred values were filed as active, the others as inactive; ? = inconclusive; / = not tested or not shown. Shown are actives, neighbours in structure and some others; about 19% of the full set was active somewhere. Unless noted, the call rests on the fitted dose curve; in most records, active means well fitted curve in the direction sought with a large enough effect; inconclusive means small, poorly fitted or top-dose-only effect, or another doubt; inactive means no such curve, though single readings can be large; an effect the other way counts as inactive or inconclusive.
SMILES,CHX counter,Shiga toxin inh,Pf growth 48h,AMA1 RON2 block,Pf growth 96h,SARS PLP yeast
N=C(N)SCCN=C(N)N,0,-8,/,/,/,/
COc1ccc(C(=O)c2coc3ccc(O)cc23)cc1,46*,43*,-31%,9%,-6%,-3%
Cc1ccccc1OC(C)c1nc(-c2ccccc2)no1 (stereo unspecified),38*,48,14%,68%,/,-9%
O=[N+]([O-])C(=C1Nc2ccccc2N1)C(Cl)=C(Cl)Cl,16*,24,14%,-1%,30%,-1%
Cc1ccc2[nH]c(=O)c(CN(CCc3ccccc3)C(c3nnnn3Cc3ccco3)C(C)C)cc2c1 (stereo unspecified),15,40*,3.3µM*,4%,?,-1%
CCOc1ccc(CCNC(=O)CN2C(=O)CCSc3ccccc32)cc1OCC,-2,-12,0%,-10%,0.19µM*,0%
Cn1c(COc2ccccc2)nnc1SCC(=O)NNC(=O)C1CCCCC1,8,24,13%,49%,38%,1%
COc1ccc(C(=O)N/N=C/c2cccc3cccnc23)cc1,-2,-4,?,?,293%,-11%
O=C(Cn1cc(C(F)(F)F)cc(Cl)c1=O)NC1CCS(=O)(=O)C1 (stereo unspecified),/,/,-1%,-3%,?,7%
O=c1c(C=NCc2cccnc2)c(C(F)(F)F)[nH]n1-c1nc2ccccc2s1,-3,1,-10%,12%,16%,-1%
O=C(N/N=C1\CCCc2ccccc21)c1cccc([N+](=O)[O-])c1,10,33,/,6%,13%,0%
c1ccc(-c2cn(-c3ccccc3)c3[n+]2CCS3)cc1,9,-6,?,-1%,?,0%
Cc1c(C(=O)O)cccc1-n1c(C)cc(/C=C(/C#N)C(=O)NCc2ccccc2)c1C,-3,-5,?,12%,?,0%
C=CCn1c(SCc2cc(=O)n3ccsc3n2)nc2scc(C3CC3)c2c1=O,-5,-6,?,-5%,4.1µM*,-4%
Cc1ccc(-c2csc(N/N=C/c3ccco3)n2)cc1,35*,73*,?,0%,?,5%
O=C(CNC(=O)[C@@H]1Cc2ccccc2CN1)NC1CCCC1,24*,53,?,14%,?,-4%
O=C(O)/C=C/c1cnc2ccccc2n1,-3,-5,-16%,-1%,-22%,0%
CCOC(=O)c1sc(NC(=O)Cn2nnc3sc4c(c3c2=O)CCC(C(C)(C)C)C4)nc1C (stereo unspecified),-3,4,9.3µM*,-11%,0%,10%
O=C(c1ccccc1)N1CCC(CC2CC(c3cccc(Br)c3)=NO2)(C(=O)NCC2CCCCC2)CC1 (stereo unspecified),3,3,?,-2%,5.2µM*,0%
O=C(NCCC1CC1(Cl)Cl)c1ccc([N+](=O)[O-])cc1 (stereo unspecified),25*,44,/,-9%,20%,-3%
OC(CNCc1ccc(F)cc1)(c1ccccc1)c1ccc(F)cc1 (stereo unspecified),1,-9,2.6µM*,0%,1.7µM*,5%
NC(=O)c1ccc(F)cc1,-3,-6,29%,5%,10%,1%
CCS(=O)(=O)NCCCCc1ccccc1,0,-8,4%,0%,125%,-3%
Cn1c(N)c(C(=O)CSc2nc(N)cc(N)n2)c(=O)n(C)c1=O,-2,25,15%,3%,15%,4%
O=C(CSc1nnc(CNC(=O)c2cccs2)o1)Nc1cccc(C(F)(F)F)c1,-2,19,3%,12%,10%,3%
SMILES,CHX counter,Shiga toxin inh,Pf growth 48h,AMA1 RON2 block,Pf growth 96h,SARS PLP yeast
CCc1cc(C(=O)N2CCN(S(=O)(=O)c3cc(C)ccc3C)CC2)sc1C,/,/,13µM*,-8%,?,-8%
N#C/C(=C\c1ccc(OCC(N)=O)cc1)S(=O)(=O)c1ccccc1,-2,24,10%,3%,23%,0%
CO/N=C/CC(=O)c1ccc([N+](=O)[O-])c(CS(=O)(=O)c2ccc(Cl)cc2)c1,2,2,15µM*,2%,?,1%
CCC(=O)NC(c1cccc([N+](=O)[O-])c1)c1c(OC(C)=O)ccc2ccccc12 (stereo unspecified),-1,9,13µM*,-5%,23%,-22%
Cc1ccc(C(=O)OCC(=O)NCc2cccs2)c(C)c1,41*,113*,45%,32%,61%,-4%
COc1ccccc1C(CCN(Cc1cccs1)C(C)=O)c1ccco1 (stereo unspecified),-7,15,7.4µM*,-23%,13µM*,-6%
COc1cccc(C(=O)N[C@@H](C)C(=O)N2CCC3(CC2)NCCc2[nH]cnc23)c1,-1,-5,5%,9%,34%,-5%
O=C(Nc1ccccc1NC(=O)c1ccccc1F)c1ccccc1F,1,-6,?,-9%,11%,0%
COc1ccccc1N(CC(=O)N1CCCC1)S(=O)(=O)c1ccc(C)cc1,-4,-11,-11%,6%,29%,-2%
O=C1Nc2c(c(=O)[nH]c(=O)n2-c2ccc(F)cc2)C1(NS(=O)(=O)c1ccccc1)C(F)(F)F (stereo unspecified),8,-8,35%,-9%,-7%,0%
COc1ccc(NC(=O)N(C)C[C@H]2OCCCC[C@H](C)Oc3ccc(NS(=O)(=O)c4cn(C)cn4)cc3C(=O)N([C@H](C)CO)C[C@@H]2C)cc1,/,/,/,-2%,/,/
COc1ccc(C(=O)c2c[nH]c(C(=O)N=CN(C)C)c2)cc1,20*,42*,31%,-16%,44%,1%
COc1ccc(/C=N/Nc2nccnc2Cl)cc1,36*,39,/,13%,189%,-10%
CCC1(C(=O)c2ccccc2)C(c2ccc([N+](=O)[O-])cc2)C1(C(=O)OC)C(=O)OC (stereo unspecified),1,-11,13µM*,3%,18%,-43%
Cc1cc[n+](C2=C([O-])c3ccccc3C(=O)/C2=N\S(=O)(=O)c2cccs2)cc1C,-5,10,2.6µM*,-8%,3.3µM*,-2%
O=C(c1cnn2c1NC(c1ccco1)CC2C(F)(F)F)N1CCN(c2cccc(Cl)c2)CC1 (stereo unspecified),7,1,?,-16%,/,11%
Cc1ccc(OCC(=O)Nc2cc(C(C)(C)C)on2)cc1C,-2,-12,5.2µM*,-6%,6%,1%
Oc1[nH]c2ccc(Br)cc2c1N=NC(=S)NCC1CCCO1 (stereo unspecified),-2,-6,5.9µM*,52%,?,1%
CC(=O)NC(CSC(CC(=O)c1ccco1)c1ccc(C)cc1)C(=O)O (stereo unspecified),57*,105*,19%,-1%,-4%,0%
O=C1CC(c2ccc(F)cc2)c2cc3c(cc2N1)CCC3 (stereo unspecified),-4,-10,15µM*,-8%,25%,-73%
